Measured values: PubChem BioAssay AID686979 (National Center for Advancing Translational Sciences (NCATS), 2013)
In all, about 420,000 compounds went through this assay and about 50,000 (12%) were called active. Roughly 26% stayed inconclusive and do not appear here. This excerpt belongs to a sample that is enriched for actives. Unmarked numbers belong to inactive results. Calls come from the whole dose curve; as a rule, active = well fitted inhibition curve with a large enough effect; inconclusive = small, poorly fitted or top-dose-only effect; inactive = flat fitted curve, though single readings scatter.

Experiment: qHTS for Inhibitors of human tyrosyl-DNA phosphodiesterase 1 (TDP1): qHTS in cells in presence of CPT; note: nearly all actives have a fitted effect of over 55% in size
Settings: chicken DT40 Tdp1-/-;hTDP1 cells + 20 nM CPT, ATP luminescence, 48 h; series mostly up to 46.2 µM; activity change, negative = growth inhibition: at the top concentration
In short: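 Chicken DT40 Tdp1-/- cells complemented with human TDP1, 400 cells/well, exposed to compounds plus 20 nM camptothecin for at least 48 h at 37 C; viability read as ATP content by CellTiter-Glo luminescence.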
% is set by controls: 0 for no effect and ±100 for the full control effect; potency is the fitted concentration of half-maximal effect.

Row | SMILES | activity change, negative = growth inhibition [%] | Potency
1 | CCC(C)NCCOCCOc1ccc(Br)cc1C (stereo not drawn) |  | 14.6 µM (active)
2 | Cc1cc(C)n2nc(SCC(N)=O)nc2n1 | 1.04 | 
3 | CCOc1ccccc1NC(=O)Cn1c(=O)n(Cc2ccco2)c(=O)c2sc3ccccc3c21 | -27.9 | 
4 | Cc1cccc(N(CC(=O)Nc2ccc(-c3nc4ccc(C)cc4s3)cc2)S(C)(=O)=O)c1 |  | 13 µM (active)
5 | CO[C@H]1[C@@H]2C=CO[C@@H](O[C@H]3O[C@@H](CO)[C@H](O)[C@@H](O)[C@@H]3O)[C@@H]2[C@@]2(CO)O[C@@H]12 | -14.4 | 
6 | O=C(CSc1ccc(-c2cccs2)nn1)Nc1ccccc1F | -10.7 | 
7 | O=C(CN1C(=O)NC2(CCCCC2)C1=O)N1CCN(C(=O)c2cccs2)CC1 | 9.19 | 
8 | CCCN(CCC)c1ccc(C(O)c2nnc(-c3ccccc3)o2)cc1 (stereo not drawn) | 2.08 | 
9 | Cc1ccccc1-c1cc(C(=O)NCC2CC2)n(CC2CC(c3cccnc3)=NO2)n1 (stereo not drawn) | 0.873 | 
10 | Cc1ccc(NC(=O)CN2CCCCC2)c2c1CC(C)(C)O2 | -23.3 | 
11 | N=C1C(c2nc3ccccc3[nH]2)=C(O)CN1NC(=O)c1c[nH]c2ccccc12 | 4.83 | 
12 | CCNc1c(NS(=O)(=O)c2ccc(C3CCCCC3)cc2)c(=O)oc2ccccc12 |  | 18.4 µM (active)
13 | CCc1cc(=O)oc2c(C)c(OCC(=O)N3CC[C@@]4(O)CCCC[C@H]4C3)ccc12 | -1.84 | 
14 | O=C(NCCc1ccccc1)c1cnc2sc(N3CCCC3)nn2c1=O |  | 16.4 µM (active)
15 | O=C(COc1ccccc1Cl)Nn1cnnc1 | 5.43 | 
16 | CCOc1ccc2[nH]c(=S)sc2c1 |  | 18.4 µM (active)
17 | CCN(CC(=O)NCc1ccco1)S(=O)(=O)c1ccc(F)cc1 | -0.0669 | 
18 | Cc1nn(-c2ccccn2)c2c1C(c1ccncc1)C1=C(CC(C)(C)CC1=O)N2 (stereo not drawn) |  | 29.1 µM (active)
19 | Cc1cccc(-n2ncc(C(=O)N3CCc4ccccc4C3)c2C2CCN(C(=O)OC(C)(C)C)CC2)c1 | 2.4 | 
20 | CCCCNC(=O)CCn1c(=O)c2ccccc2n(Cc2cc(C)ccc2C)c1=O | -3.9 | 
21 | Cc1cccc(N2CCN(C(=O)c3ccc(Nc4nc5ccccc5n5nnnc45)cc3)CC2)c1C | 31.6 | 
22 | c1ccc(-c2ccccc2OCCN2CCCCC2)cc1 | -24.5 | 
23 | Cc1cnc(NC(=O)CSc2c(Cl)cccc2Cl)s1 |  | 14.6 µM (active)
24 | CN1OC[C@@H]2CN[C@H](c3ccc(-c4ccccc4)cc3)C[C@@H]21 | -7.22 | 
25 | Oc1ccc(Br)cc1C1C=C(c2ccc3c(c2)OCO3)NC(c2ccc(Cl)cc2)N1 (stereo not drawn) |  | 7.08 µM (active)
26 | O=C(O)CN1CCN(C(c2ccccc2)c2ccccc2)CC1 | -0.379 | 
27 | CC(OC(=O)c1ccc(Cl)cc1O)C(=O)NCCC1=CCCCC1 (stereo not drawn) | -9.5 | 

Row | SMILES | activity change, negative = growth inhibition [%] | Potency
28 | Nc1nc(N)c(N=O)c(N)n1 | -0.158 | 
29 | CCOCCCN1C(=O)C2C(C(=O)Nc3ccc(OCC)cc3)C3C=CC2(O3)C1C(=O)NC1CCCCC1 (stereo not drawn) | 2.43 | 
30 | COc1ccccc1C(=O)COC(=O)CNS(=O)(=O)c1ccc(NC(C)=O)cc1 | -12.6 | 
31 | COc1ccc2c(c1)CCC/C2=N\OC(=O)c1ccccc1F | 0.0235 | 
32 | CC(=O)OCc1cc2cc(C)ccc2[nH]c1=O | -29.4 | 
33 | C[C@H](CO)N1C[C@H](C)[C@@H](CN(C)C(=O)C2CCCCC2)OCc2cnnn2CCCC1=O | -22.6 | 
34 | COc1cc2nc(Cl)nc(NCCO)c2cc1OC | 5.96 | 
35 | COc1cc(NS(=O)(=O)c2ccc(N=Cc3c(C)[nH]n(-c4ccccc4)c3=O)cc2)nc(OC)n1 | -16.6 | 
36 | CCc1cc(=O)oc2c(C)c(OCC(=O)NCCN3CCOCC3)ccc12 |  | 23.1 µM (active)
37 | O=C(c1ccc(Br)cc1)N(Cc1cccs1)c1ccc(F)cc1 | -0.898 | 
38 | COc1ccc(-c2c3c(=O)n(C)c(=O)n(C)c3cn2NC(C)=O)cc1 | -0.679 | 
39 | Cc1cc(C(=O)OCC(=O)N2C(C)CCCC2C)c2ccccc2n1 (stereo not drawn) | 2.32 | 
40 | COc1ccc(C(=O)O/N=C(\N)c2ccccn2)cc1[N+](=O)[O-] | -27.8 | 
41 | COc1ccc(S(=O)(=O)N2CCOCC2)cc1NC(=O)COc1ccccc1 | -1.42 | 
42 | CC(OC(=O)CNC(=O)c1cccc(F)c1)C(=O)NC1CCCCC1C (stereo not drawn) | -0.171 | 
43 | CCOc1ccc(N2C(=O)CSC2=NC#N)cc1 | 0.495 | 
44 | CCN(CC(=O)Nc1c(F)cccc1F)C(=O)CN1c2cccc3cccc(c23)S1(=O)=O | -0.627 | 
45 | COc1ccc(C(C#N)=C2C=CC(=NO)c3ccccc32)cc1 |  | 1.3 µM (active)
46 | CCc1cccc(CC)c1NC(=O)Cn1c(=O)c(-c2cc(C)ccc2NC(C)=O)nc2ccccc21 | 0.437 | 
47 | CCCNC(=O)C1(C)CCN1C(=O)C1(c2ccccc2)CC1 (stereo not drawn) | 0.157 | 
48 | Brc1ccc(OCCn2ccnc2)cc1 | -13.2 | 
49 | O=C(NCc1ccco1)c1cccn2c(=O)c3c4c(sc3nc12)CCCC4 |  | 9.2 µM (active)
50 | CCCCN(C)c1ccc([N+](=O)[O-])cc1 | -24.4 | 
51 | CCc1noc(C)c1C(=O)NNC(=O)c1ccc(F)cc1 | -18.6 | 
52 | CC(C)CC(=O)Nc1ccc(Cc2ccncc2)cc1 | -22.1 | 
53 | CC(C)C(NC(=O)c1c(F)cccc1F)C(=O)NCc1ccncc1 (stereo not drawn) | -27.6 | 
